# Shown are actives, neighbours in structure and some others; about 12% of the full set was active somewhere.
# JMJD2A Tudor: inhibitors of human JMJD2A Tudor domain; O75164; AlphaScreen JMJD2A-Tudor / H3K4me3 peptide binding; Potency, µM (highest dose often 114 µM), for inactives: at the highest dose activity change, negative = inhibition, usual class: inhibitors; actives 4.4% (n = 390,000); also: % is scaled to controls: 0 for no effect and ±100 for the full control effect; nearly all actives have a fitted effect of over 50% in size
# G9a inh: G9a (human) methyltransferase inhibition | Q96KQ7 | G9a H3K9 monomethylation, AlphaScreen, 2 h | Potency, µM (series often up to 102 µM), for the others: top-dose activity, negative = inhibition, hits mostly inhibitors | actives 8.8% (n = 350,000); also: % is scaled to controls: 0 for no effect and ±100 for the full control effect; nearly all actives have a fitted effect of over 75% in size
# Target sequence (Q96KQ7 913-1193 limits assumed): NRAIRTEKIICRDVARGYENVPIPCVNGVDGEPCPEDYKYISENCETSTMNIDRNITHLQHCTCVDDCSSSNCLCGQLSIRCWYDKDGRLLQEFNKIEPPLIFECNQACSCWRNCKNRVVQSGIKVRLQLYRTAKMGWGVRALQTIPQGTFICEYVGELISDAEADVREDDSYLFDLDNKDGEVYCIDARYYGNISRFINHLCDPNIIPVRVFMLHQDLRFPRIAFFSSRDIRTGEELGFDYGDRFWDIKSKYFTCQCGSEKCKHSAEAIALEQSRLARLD
#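 Step 1: enzyme (final 20 nM) with compound, 15 min RT. Step 2: substrate peptide 500 nM and SAM 20 uM, 2 h RT. Step 3: anti-H3K9me1 antibody and AlphaScreen beads, 10 min, then plate read.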
# BAZ2B inh: blocks human BAZ2B; Q9UIF8; AlphaScreen BAZ2B-H3K14Ac peptide displacement; actives 4.4% (n = 360,000); Potency, µM (highest dose often 114 µM), inactives show top-dose activity change, negative = inhibition, usual class: inhibitors; also: % is scaled to controls: 0 for no effect and ±100 for the full control effect; nearly all actives have a fitted effect of over 60% in size
#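 AlphaScreen luminescence quantifies BAZ2B engagement of H3K14Ac peptide; the protein and biotinylated peptide are both at 50 nM final, buffer PBS pH 7.4 with 0.01% Tween-20, all steps at room temperature.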
# Sfp inh: Sfp phosphopantetheinyl transferase inhibition; Q9F4F7; actives 3.5% (n = 310,000); Potency, µM, for the others: largest response in the series, negative = inhibition, usual class: inhibitors; Biochemical Sfp PPTase activity, qHTS;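 also: the enzyme is Sfp with the accession as filed and its product quenches rhodamine fluorescence; 0% = enzyme reaction without inhibitor and -100% = no enzyme wells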
#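 After 15 min at room temperature with compound, 15 nM Sfp received 5 uM rhodamine-CoA plus 12.5 uM BHQ-2-ybbR (50 mM Hepes pH 7.6, 10 mM MgCl2). Rate came from the fluorescence difference over 30 min, ex 525/em 598 nm.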
# HP1b chromo inh: blocks HP1-beta chromodomain binding to methylated histone tails; AID 540317; Potency, µM (series often up to 114 µM), without a hit: at the top dose activity change, negative = inhibition, most hits filed as inhibitors; AlphaScreen HP1-beta / biotin-H3K9me3 peptide binding; actives 0.56% (n = 390,000); also: nearly all actives have a fitted effect of over 70% in size
# Target sequence (P83916 whole entry, looked up): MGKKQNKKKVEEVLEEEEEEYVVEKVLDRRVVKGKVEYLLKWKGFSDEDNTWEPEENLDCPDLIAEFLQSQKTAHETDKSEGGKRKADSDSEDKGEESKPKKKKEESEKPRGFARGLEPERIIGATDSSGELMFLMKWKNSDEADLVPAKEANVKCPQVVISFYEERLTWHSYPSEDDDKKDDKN
#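 Compound inhibition of the preformed complex between 50 nM HP1-beta and 50 nM biotinylated H3K9me3 peptide was read by AlphaScreen. Buffer was PBS pH 7.4 with 0.01% Tween-20. Incubations ran 30 min at room temperature, with 10 ug/mL donor/acceptor beads.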
# Starred values were filed as active, the others as inactive; ? = inconclusive; . = not tested or not shown; [ ] = dose if it differs, or a comment. Calls follow the shape of the dose curve; as a rule, active = well fitted curve in the direction sought with a large enough effect; inconclusive = small, poorly fitted or top-dose-only effect, or another doubt; inactive = no such curve, though single readings can be large; an effect the other way counts as inactive or inconclusive. Potency is read from the fitted curve at half-maximal effect.
SMILES,JMJD2A Tudor,G9a inh,BAZ2B inh,Sfp inh,HP1b chromo inh
O=C(CN1CCOCC1)NNc1nc(-c2ccccc2)c2cc(Br)ccc2n1,-33.9%,13.3%[59 µM],-24.8%,4.9%,39.6%
Cc1cc(C)c(OCCN(C)C)c(Cl)c1,3.55µM*,11.2µM*,50.1µM*,-17.7%,?
CCc1c(O)cc(=O)n(-c2ccccc2)c1-c1ccccc1,-39.7%,?,56.2µM*,-4.9%,-6.0%
Cn1c(=O)c2c(nc(NC(Cc3ccccc3)C(=O)O)n2Cc2ccccc2)n(C)c1=O (configuration not stated),-23.0%,56.2µM*,?,6.1%,22.5%
Cc1ccccc1CNCCSc1nnnn1-c1ccccc1,-12.9%,4.9%[59 µM],0.3%,.,40.0%
NC(N)=N/N=C(\N=Nc1ccccc1)c1cccc2cccnc12,?,.,.,.,3.2%
COc1ccc(OC)c(NC(=O)CSc2nnc(Cc3cccn3C)n2-c2ccc(F)cc2)c1,-34.5%,?,50.1µM*,-7.7%,0.6%
CCc1ccc(-c2nc(CS(=O)CC(=O)NCc3ccc4c(c3)OCO4)c(C)o2)cc1 (configuration not stated),-25.0%,39.8µM*,-32.3%,-4.8%,15.7%
c1coc(-c2nnc3sc(Cc4cccs4)nn23)c1,39.8µM*,?,50.1µM*,-3.8%,?
COc1ccc(N2CCN(C(=O)c3ccc(NS(=O)(=O)c4cccc(F)c4)cc3)CC2)cc1,?,?,?,3.4%,-10.9%
CN(C)CCCN(C(=O)c1ccc(C(=O)c2ccccc2)cc1)c1nc2cc3c(cc2s1)OCO3,50.1µM*,?,44.7µM*,-20.2%,?
COc1ccc(Nc2nnc(SCC(=O)c3cc4ccccc4o3)s2)cc1,-22.9%,-134.0%[59 µM],?,?,7.7%
COc1cccc(CN2CCNC(=O)C2CC(=O)NCCc2ccccn2)c1 (configuration not stated),-5.6%,?,-5.4%,-17.5%,33.0%
CN(C)CCCN(C(=O)c1ccc(Cl)s1)c1nc2cc3c(cc2s1)OCO3,-19.9%,?,?,-0.6%,13.2%
CCc1c(C)nc(N)n2c(SCC(=O)Nc3ccccc3OC)nnc12,-11.0%,-5.7%[59 µM],5.0%,-3.6%,23.4%
CC1(C)CC(CC(=O)NNc2nc(-c3ccccc3)cs2)C(=O)O1 (configuration not stated),?,-4.3%[59 µM],-1.8%,5.0%,?
O=C(c1sc2ccccc2c1Cl)N1CCN(c2ncccn2)CC1,-15.8%,4.3%[59 µM],3.1%,16.0%,72.2%
O=C(CSc1nnc([C@@H]2CCCN2)o1)c1ccc(Cl)cc1,?,39.8µM*,-29.8%,-22.0%,33.2%
S=C(NCc1ccccc1)N1CCN(c2cccc(Cl)c2)CC1,-18.8%,-24.7%,-20.4%,19.3%,?
CCC1(c2ccc(F)cc2)NC(=O)N(CC(=O)Nc2ccc(C(N)=O)cc2)C1=O (configuration not stated),-14.3%,-14.4%,-6.1%,22.0%,-2.6%
CCOc1ccc(-c2cn3c(n2)sc2cc(C(=O)NCCCN4CCCCCC4)ccc23)cc1,-6.6%,7.3%[59 µM],16.1%,.,58.0%
COc1ccccc1N1CCN(CCCCN2C(=O)C3CCCCN3C2=O)CC1 (configuration not stated),?,21.8%[0.501 µM],4.7%,-7.7%,-3.8%
O=C(/C=C/c1cccnc1)/C=C/c1cccnc1,-10.7%,28.2µM*,-16.3%,14.1µM*,1.4%
COc1ccc(C2NC(=O)c3ccccc3N2)cc1OC (configuration not stated),14.7%,-14.8%[59 µM],4.3%,21.4%,43.7%
Cc1c(-c2ccccc2)[n+](=O)c2c(n1[O-])CCC2,1.9%,0.3%[59 µM],-14.4%,14.0%,30.2%
SMILES,JMJD2A Tudor,G9a inh,BAZ2B inh,Sfp inh,HP1b chromo inh
O=C(NCCN1CCN(c2ccccc2)CC1)c1cccc(Cl)c1,-19.1%,?,-5.4%,4.4%,20.0%
Cc1ccc(Nc2nc3ccccc3c3nnc(C)n23)cc1Cl,-6.9%,0.5%[59 µM],-9.9%,.,36.5%
CCCN1CCN(C(=S)Nc2ccccc2C(F)(F)F)CC1,-5.0%,39.8µM*,-3.4%,-13.7%,24.0%
Cc1ccc(NC(=O)C(CC(C)C)NC(N)=O)cc1 (configuration not stated),0.0%,16.2%[59 µM],11.0%,6.2%,20.3%
O=C(CSc1cccc[n+]1[O-])Nc1cc2c(cc1Cl)C(=O)c1ccccc1C2=O,?,7.94µM*,?,?,6.1%
CN(C)c1ccc(N=Nc2ccccc2C(=O)OCC(=O)N(C)c2ccccc2)cc1,12.6µM*,8.91µM*,10µM*,?,?
COc1ccc(NC(=S)N(Cc2ccc(C)cc2)Cc2ccccn2)cc1,-18.2%,11.3%[59 µM],?,15.4%,4.8%
Cc1cnc(NC(=O)c2cc(S(=O)(=O)N(C)C)ccc2N2CCCC2)s1,-27.6%,.,.,.,23.6%
CCC(=O)N1N=C(c2ccc(NS(C)(=O)=O)cc2)CC1c1ccc(N(C)C)cc1 (configuration not stated),?,44.7µM*,.,-2.3%,-14.8%
CCc1ccc(OCC(=O)Nc2ccc(S(=O)(=O)Nc3cc(C)on3)cc2)c(Br)c1,-24.3%,?,-13.7%,9.6%,17.1%
O=C(CSc1ccc(-c2ccccn2)nn1)c1ccc([N+](=O)[O-])cc1,?,39.8µM*,8.91µM*,31.6µM*,6.2%
Cn1c2ccccc2c(=O)c2c(=O)n(-c3ccc(F)cc3)c(-c3cccs3)nc21,-21.7%,.,-3.0%,-4.1%,22.3%
O=C1CC(Nc2ccccc2)C(=O)N1c1ccc(N2CCOCC2)cc1 (configuration not stated),-3.2%,-4.9%[2.33 µM],-8.3%,-4.9%,25.9%
Cc1ccc(C(=O)NC2CC3CCCC(C2)N3C(=S)NCc2ccco2)cc1 (configuration not stated),-24.1%,?,-27.0%,44.7µM*,-20.1%
O=C1C(=O)C(c2ccc(O)cc2O)Oc2cc(O)cc(O)c21 (configuration not stated),14.1µM*,.,.,.,?
COc1ccccc1CNC(=O)CN1c2cccc3cccc(c23)S1(=O)=O,7.5%,16.2%[12.7 µM],10.5%,.,50.9%
O=C(N/N=C/c1cccnc1)c1ccccc1,-11.0%,13.9%,4.9%,2.9%,18.7%
CC1(C)Cc2c(sc3c2c(=N)n(Cc2ccco2)c(=O)n3Cc2ccc(Cl)cc2)CO1,-25.3%,?,.,-12.8%,-1.3%
COc1ccccc1NC(=O)COc1ccc(/C=N/n2cnnc2)cc1OC,-10.1%,11.4%,-0.2%,7.2%,10.4%
Cc1cc(C(=O)CCl)c(C)n1CCc1ccccc1,44.7µM*,50.1µM*,-22.5%,20µM*,?
Cc1cc(=O)[nH]c2ccc(S(=O)(=O)N3CCOCC3)cc12,8.3%,45.2%,-18.0%,20.9%,29.3%
O=C(CNC1CCCC1)Nc1cc(Cl)ccc1[N+](=O)[O-],1µM*,44.7µM*,56.2µM*,56.2µM*,39.8µM*
COCC(C)n1c(C)cc(C(=O)COC(=O)c2nn(C)c(=O)c3ccccc23)c1C (configuration not stated),-32.2%,.,.,.,-10.2%
CN1CCN(NC(=O)c2cc(-c3cccc(Cl)c3)nc3ccccc23)CC1,-17.5%,?,-18.2%,-8.7%,6.9%

# Source: PubChem BioAssay (National Center for Advancing Translational Sciences (NCATS))
